# Test results reported in PubChem BioAssay (NCATS).
# Values joined by “and” are separate entries in the source; they are usually repeats but may differ in a detail not shown here. Identical values can stand only once. Records with an inconclusive call do not appear. Active and inactive are the calls of the source. Unless noted, calls follow the shape of the dose curve; as a rule, active = well fitted curve in the direction sought with a large enough effect; inconclusive = small, poorly fitted or top-dose-only effect, or another doubt; inactive = no such curve, though single readings can be large; an effect the other way counts as inactive or inconclusive.
# Columns and labels:
# [1] = target: Hexokinase-4 (Homo sapiens) + Glucokinase regulatory protein (Homo sapiens) (UniProt P35557+Q14397); experiment: qHTS assay for inhibitors of recombinant human GCK-GKRP interaction: HTRF assay (AID 743207);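 also: 0% = DMSO with GCK present and -100% = DMSO wells lacking GCK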
# Method in brief: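 Titration screening format: recombinant GST-GCK and FLAG-GKRP at 5 nM, S6P at 2 uM, labelled anti-tag antibodies, 60 min at RT, dual-wavelength HTRF readout.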
# [2] = qHTS Assay for Identifying Gametocytocidal Compounds (AID 743244); also: potency is read from the fitted curve at half-maximal effect;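 as to max response: % is scaled to controls: 0 for no effect and ±100 for the full control effect; actives lower the fluorescent signal which means gametocytes are killed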; conditions: P. falciparum 3D7 stage III-V gametocytes, alamarBlue, 72 h; max response: stronger effect = lower value
# Method in brief: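 Viability read-out was resazurin reduction (alamarBlue, 24 h) measured at Ex 525/Em 598 nm. Beforehand, late-stage (III-V) 3D7 P. falciparum gametocytes at 20,000 cells/well were incubated with compound 72 h at 37C under 5% CO2.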
# [3] = qHTS profiling of the MIPE4 collection as inhibitors of Plasmodium falciparum (3D7) proliferation (AID 743344; call rule not given here;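 also: scaled between DMSO vehicle wells and 0.29 µM artemisinin as full inhibition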); conditions: P. falciparum 3D7 in erythrocytes, SYBR Green DNA fluorescence, 72 h; at 28.5 µM (top of the series) unless noted
# Method in brief: (§1)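 Parasite DNA was quantified by SYBR Green I fluorescence (ex 485, em 535 nm) after overnight lysis in saponin/Triton buffer at room temperature. Cultures at 0.3% parasitemia and 2.5% hematocrit were first exposed to compound for 72 h at 37 C; signals were normalised to artemisinin (0.29 uM) and vehicle wells.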
# [4] = qHTS profiling of the MIPE4 collection as inhibitors of Plasmodium falciparum (DD2) proliferation (AID 743345; call rule not given here); conditions: P. falciparum Dd2 in erythrocytes, SYBR Green DNA, 72 h; at 28.5 µM (top of the series) unless noted
# Method in brief: as §1
# [5] = qHTS profiling of the MIPE4 collection as inhibitors of Plasmodium falciparum (DD2) proliferation (Rep 2) (AID 743346; call rule not given here); conditions: P. falciparum Dd2 in erythrocytes, SYBR Green DNA, 72 h; at 28.5 µM (top of the series) unless noted
# Method in brief: as §1
# [6] = qHTS assay for cell viability of HEK293 cells (AID 743288); conditions: ATP luminescence (CellTiter-Glo), 18 h; max response: stronger effect = lower value; also: nearly all actives have a fitted effect of over 50% in size; also: potency is read from the fitted curve at half-maximal effect; as to max response: % is scaled to controls: 0 for no effect and ±100 for the full control effect
# Method in brief: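 HEK293, 18 h, 37 C, ATP luminescence. Cells at 2,000/well were allowed at least 5 h to settle before dosing; CellTiter-Glo developed 30 min at RT.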
# [7] = qHTS profiling for inhibitors of Plasmodium falciparum (3D7) proliferation (AID 743322; call rule not given here;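 also: infected erythrocytes exposed to compound for 72 h before lysis; 100% = DMSO vehicle wells and 0% = 0.29 µM artemisinin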); conditions: P. falciparum 3D7 proliferation; at 28.7 µM (top of the series) unless noted
# Method in brief: as §1
# [8] = qHTS profiling for inhibitors of Plasmodium falciparum (DD2) proliferation (AID 743323; call rule not given here); conditions: lower = more inhibition; at 28.7 µM (top of the series) unless noted
# Method in brief: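 1536-well qHTS; infected RBCs 0.3% parasitemia/2.5% Hct final; cpd 72 h 37 C 5% CO2; lysis buffer + SYBR Green I, o/n RT dark; FI 485/535; norm. to 0.29 uM artemisinin and DMSO, plate-stack corrected.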
# [9] = qHTS assay for cell viability of the p53RE-bla HCT-116 cell line (AID 743292); also: nearly all actives have a fitted effect of over 55% in size; also: potency is read from the fitted curve at half-maximal effect
# Method in brief: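 CellSensor p53RE-bla HCT-116 cells, 4,000/well, preincubated 5 h at 37 C, then exposed to compounds in DMSO for 16 h at 37 C. Viability read as CellTiter-Glo luminescence (intracellular ATP) after 30 min at room temperature.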
# [10] = qHTS profiling for inhibitors of Plasmodium falciparum (HB3) proliferation (AID 743324); conditions: Plasmodium falciparum HB3 blood-stage proliferation; at 28.7 µM (top of the series) unless noted;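 also: 100% = DMSO vehicle wells and 0% = artemisinin-treated control wells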
# Method in brief: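 SYBR Green fluorescence (485 ex/535 em) of lysed cultures, incubated overnight at room temperature in the dark, quantifies parasite DNA. Infected erythrocytes at 0.3% parasitemia and 2.5% hematocrit were exposed 72 h; values normalized to DMSO and 0.29 uM artemisinin controls.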
# Hexokinase-4 (Homo sapiens) + Glucokinase regulatory protein (Homo sapiens), sequence (P35557 whole entry, looked up): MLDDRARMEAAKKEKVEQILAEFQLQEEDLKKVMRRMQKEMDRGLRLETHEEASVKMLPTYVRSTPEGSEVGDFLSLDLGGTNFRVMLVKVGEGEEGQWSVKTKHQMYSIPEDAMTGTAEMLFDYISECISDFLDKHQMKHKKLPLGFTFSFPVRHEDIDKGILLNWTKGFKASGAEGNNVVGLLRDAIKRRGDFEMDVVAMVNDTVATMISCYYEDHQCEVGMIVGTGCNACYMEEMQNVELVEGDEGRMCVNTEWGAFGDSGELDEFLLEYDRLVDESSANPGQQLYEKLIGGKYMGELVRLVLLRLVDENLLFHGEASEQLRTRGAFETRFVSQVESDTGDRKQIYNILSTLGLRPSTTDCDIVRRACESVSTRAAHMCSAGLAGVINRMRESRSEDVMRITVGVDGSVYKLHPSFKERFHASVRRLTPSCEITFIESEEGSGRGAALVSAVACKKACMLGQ
# Hexokinase-4 (Homo sapiens) + Glucokinase regulatory protein (Homo sapiens), sequence (Q14397 whole entry, looked up): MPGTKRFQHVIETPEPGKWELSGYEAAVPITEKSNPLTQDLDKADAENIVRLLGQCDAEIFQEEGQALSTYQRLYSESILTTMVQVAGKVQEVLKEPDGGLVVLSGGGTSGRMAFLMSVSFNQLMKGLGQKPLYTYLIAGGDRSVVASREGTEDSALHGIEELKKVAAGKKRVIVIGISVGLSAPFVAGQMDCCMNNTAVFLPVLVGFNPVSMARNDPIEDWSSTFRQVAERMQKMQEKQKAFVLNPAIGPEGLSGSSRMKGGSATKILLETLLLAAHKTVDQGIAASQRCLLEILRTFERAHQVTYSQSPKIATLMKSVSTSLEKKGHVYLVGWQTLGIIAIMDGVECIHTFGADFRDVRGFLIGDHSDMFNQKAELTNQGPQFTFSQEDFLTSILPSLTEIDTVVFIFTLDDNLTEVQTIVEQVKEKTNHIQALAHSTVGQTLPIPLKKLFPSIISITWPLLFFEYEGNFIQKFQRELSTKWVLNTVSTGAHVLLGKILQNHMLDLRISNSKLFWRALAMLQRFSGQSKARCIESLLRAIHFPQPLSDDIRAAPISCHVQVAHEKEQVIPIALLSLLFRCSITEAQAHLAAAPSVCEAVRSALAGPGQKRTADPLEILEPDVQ
compound,measurement,setting,value
Clc1cccc(Cl)c1NC1=NCCN1,outcome,[1],inactive
same,max response,[2],7.62% (inactive) and 5.35% (inactive)
same,"parasite growth, % of DMSO control",[3],86.2%
same,"parasite growth remaining, % of DMSO control (lower = more inhibition)",[4],77.5%
same,"parasite growth, % of control (lower = inhibition)",[5],56.5%
CN1CCN(CCCN2c3ccccc3Sc3ccc(C(F)(F)F)cc32)CC1,outcome,[1],inactive
same,Potency,[2],3.16 µM (active)
same,"parasite growth, % of DMSO control",[3],108%
same,"parasite growth remaining, % of DMSO control (lower = more inhibition)",[4],97.5%
same,"parasite growth, % of control (lower = inhibition)",[5],101%
Cn1cnc([N+](=O)[O-])c1Sc1ncnc2nc[nH]c12,outcome,[1],inactive
same,Potency,[2],39.8 µM (active) and 1.26 µM (active)
same,Potency,[6],4.47 µM (active) and 5.01 µM (active)
same,"parasite growth, % of DMSO control",[3],47.3%
same,"parasite growth remaining, % of DMSO control (lower = more inhibition)",[4],87.7%
Nc1nc2ccc(OC(F)(F)F)cc2s1,outcome,[1],inactive
same,max response,[2],5.46% (inactive) and 13.2% (inactive)
same,remaining parasite growth % (stronger effect = lower value),[7],105%
same,"activity, percent of control",[8],105%
same,"parasite growth, % of DMSO control",[3],7.34%
same,"parasite growth remaining, % of DMSO control (lower = more inhibition)",[4],7.7%
same,"parasite growth, % of control (lower = inhibition)",[5],33.2%
O=c1[nH]cnc2[nH]ncc12,outcome,[1],inactive
same,max response,[6],10.5% (inactive)
same,Potency,[9],inactive
N=c1nc(N2CCCCC2)cc(N)n1O,outcome,[1],inactive
same,max response,[2],1.66% (inactive) and 5.64% (inactive)
same,"parasite growth, % of DMSO control",[3],6.29%
N[C@@H]1CONC1=O,outcome,[1],inactive
same,max response,[2],2.44% (inactive) and 21.1% (inactive)
same,"parasite growth, % of DMSO control",[3],398%
same,"parasite growth, % of control (lower = inhibition)",[5],80.9%
CC(C)NCC(O)COc1ccc(COCCOC(C)C)cc1 (stereo not given),outcome,[1],inactive
same,max response,[2],24.7% (inactive) and -10.9% (inactive) and -2.93% (inactive)
same,"parasite growth, % of DMSO control",[3],78.7%
same,"parasite growth remaining, % of DMSO control (lower = more inhibition)",[4],102%
same,"parasite growth, % of control (lower = inhibition)",[5],98%
Nc1nc2c(ncn2COCCO)c(=O)[nH]1,outcome,[1],inactive
same,max response,[2],17.4% (inactive) and 18.4% (inactive)
same,"parasite growth, % of DMSO control",[3],96.7%
same,"parasite growth remaining, % of DMSO control (lower = more inhibition)",[4],97.6%
same,"parasite growth, % of control (lower = inhibition)",[5],124%
O=c1n(CCCN2CCN(c3cccc(Cl)c3)CC2)nc2ccccn12,outcome,[1],inactive
same,max response,[2],8.61% (inactive) and 11.5% (inactive)
same,"parasite growth, % of DMSO control",[3],60.5%
same,"parasite growth remaining, % of DMSO control (lower = more inhibition)",[4],82.9%
NC[C@H](O)c1ccc(O)c(O)c1,outcome,[1],inactive
same,max response,[2],20.6% (inactive) and 26.6% (inactive)
same,max response,[6],-4.13% (inactive)
same,Potency,[9],inactive
same,"parasite growth, % of DMSO control",[3],71.5%
same,"parasite growth remaining, % of DMSO control (lower = more inhibition)",[4],97.8%
same,"parasite growth, % of control (lower = inhibition)",[5],78.3%
CC(C)(Sc1ccc(CCN(CCCCC2CCCCC2)C(=O)NC2CCCCC2)cc1)C(=O)O,outcome,[1],inactive
same,max response,[2],7.17% (inactive) and -0.948% (inactive)
same,max response,[6],-6.91% (inactive)
same,Potency,[9],12.6 µM (active)
same,remaining parasite growth % (stronger effect = lower value),[7],98.9%
same,"activity, percent of control",[8],100%
same,"remaining proliferation (% of control), lower = more inhibition",[10],92.7%
same,"parasite growth, % of DMSO control",[3],65.2%
same,"parasite growth remaining, % of DMSO control (lower = more inhibition)",[4],91.6%
same,"parasite growth, % of control (lower = inhibition)",[5],51.8%
Cc1ccc(N(CC2=NCCN2)c2cccc(O)c2)cc1,outcome,[1],inactive
same,max response,[2],9.03% (inactive)
same,"parasite growth, % of DMSO control",[3],69.6%
CCCC(CCC)C(=O)O,max response,[6],3.06% (inactive) and -3.28% (inactive) and -9.08% (inactive)
same,Potency,[9],inactive
COc1ccc2nc(S(=O)Cc3ncc(C)c(OC)c3C)[nH]c2c1 (stereo not given),max response,[6],-16.7% (inactive)
same,Potency,[9],inactive
Cc1cc(C=c2sc3nc4ccccc4n3c2=O)c(C)n1-c1ccccc1,max response,[2],11.9% (inactive)
same,remaining parasite growth % (stronger effect = lower value),[7],37.9%
same,"activity, percent of control",[8],101%
same,"remaining proliferation (% of control), lower = more inhibition",[10],116%
same,"parasite growth, % of DMSO control",[3],84.9%
same,"parasite growth remaining, % of DMSO control (lower = more inhibition)",[4],93.2%
same,"parasite growth, % of control (lower = inhibition)",[5],73%
CCc1cc(Nc2nccc(-c3c(-c4ccc(OC)c(C(=O)Nc5c(F)cccc5F)c4)nc4ccccn34)n2)c(OC)cc1N1CCC(N2CCN(S(C)(=O)=O)CC2)CC1,Potency,[2],3.72 µM (active)
same,remaining parasite growth % (stronger effect = lower value),[7],-0.479%
same,"activity, percent of control",[8],0.369%
same,"remaining proliferation (% of control), lower = more inhibition",[10],-0.677%
same,"parasite growth, % of DMSO control",[3],4.93%
same,"parasite growth, % of control (lower = inhibition)",[5],14.9%
c1ccc(-c2nn3c(c2-c2ccnc4cc(OCCN5CCOCC5)ccc24)CCC3)nc1,max response,[2],-4.63% (inactive)
same,remaining parasite growth % (stronger effect = lower value),[7],81.9%
same,"activity, percent of control",[8],81.5%
same,"remaining proliferation (% of control), lower = more inhibition",[10],50.9%
same,"parasite growth, % of DMSO control",[3],25.6%
same,"parasite growth remaining, % of DMSO control (lower = more inhibition)",[4],50.6%
same,"parasite growth, % of control (lower = inhibition)",[5],58.7%
OC[C@H](Cc1ccccc1)Nc1nc(Oc2ccc3c(c2)CCC3)nc2c1ncn2Cc1ccc(-c2ccccc2)cc1,max response,[2],-2.93% (inactive)
same,remaining parasite growth % (stronger effect = lower value),[7],6.42%
same,"activity, percent of control",[8],5.17%
same,"remaining proliferation (% of control), lower = more inhibition",[10],-0.578%
same,"parasite growth, % of DMSO control",[3],33.7%
same,"parasite growth remaining, % of DMSO control (lower = more inhibition)",[4],44.8%
same,"parasite growth, % of control (lower = inhibition)",[5],27%
CCOc1ccc(Cc2cc([C@@H]3O[C@H](CO)[C@@H](O)[C@H](O)[C@@H]3O)ccc2Cl)cc1,max response,[2],10.7% (inactive)
same,remaining parasite growth % (stronger effect = lower value),[7],46.7%
same,"activity, percent of control",[8],101%
same,"remaining proliferation (% of control), lower = more inhibition",[10],112%
same,"parasite growth, % of DMSO control",[3],136%
same,"parasite growth remaining, % of DMSO control (lower = more inhibition)",[4],104%
same,"parasite growth, % of control (lower = inhibition)",[5],103%
Cn1cnc2c(F)c(Nc3ccc(Br)cc3Cl)c(C(=O)NOCCO)cc21,max response,[2],17.6% (inactive)
same,remaining parasite growth % (stronger effect = lower value),[7],91.2%
same,"activity, percent of control",[8],90.2%
same,"remaining proliferation (% of control), lower = more inhibition",[10],94.6%
same,"parasite growth, % of DMSO control",[3],58.2%
same,"parasite growth remaining, % of DMSO control (lower = more inhibition)",[4],95.9%
same,"parasite growth, % of control (lower = inhibition)",[5],57.1%
Cc1cc([C@@H](C)Nc2ccccc2C(=O)O)c2nc(N3CCOCC3)cc(=O)n2c1,max response,[2],-4.48% (inactive)
same,remaining parasite growth % (stronger effect = lower value),[7],50.6%
same,"activity, percent of control",[8],29.8%
same,"remaining proliferation (% of control), lower = more inhibition",[10],31.4%
same,"parasite growth, % of DMSO control",[3],5.01% [at 57.5 µM]
same,"parasite growth remaining, % of DMSO control (lower = more inhibition)",[4],16.9% [at 57.5 µM]
same,"parasite growth, % of control (lower = inhibition)",[5],7.39% [at 57.5 µM]
OCCn1cc(-c2cnc3nnn(Cc4ccc5ncccc5c4)c3n2)cn1,Potency,[2],29.6 µM (active)
same,remaining parasite growth % (stronger effect = lower value),[7],81.8%
same,"activity, percent of control",[8],86.8%
same,"remaining proliferation (% of control), lower = more inhibition",[10],64.7%
same,"parasite growth, % of DMSO control",[3],56.6%
same,"parasite growth remaining, % of DMSO control (lower = more inhibition)",[4],94.4%
same,"parasite growth, % of control (lower = inhibition)",[5],56.8%
